Test results: PubChem BioAssay (Tox21)
“And” between values parts separate entries of the source, which are not always exact repeats. Equal entries are not always repeated. More than one record can exist for a structure, and the calls need not agree. The source made the active and inactive calls. Where a call stands in place of a potency, no number is given. Calls come from the whole dose curve; as a rule, active = well fitted activation curve with a large enough effect in the repeat runs; inconclusive = weak or mixed curves; inactive = flat fitted curve, though single readings scatter.

experiment: A CellTox Green Cytotoxicity Assay to monitor cytotoxicity in HepG2 cells - 0 hour (AID 1224882); settings: CellTox Green fluorescence; series mostly up to 76.8 µM; cytotoxicity: at the top concentration; note: nearly all actives have a fitted effect of over 35% in size
Source text: National Center for Advancing Translational Sciences [NCATS]
NIH Chemical Genomics Center [NCGC]
U.S. Environmental Protection Agency [EPA]
National Institutes of Environmental Health Sciences [NIEHS]
National Toxicology Program [NTP]
Cell-based models are critical for drug discovery. Determining the natural cytotoxic effects resulting from test compounds is an essential research activity. A CellTox Green Cytotoxicity Assay to monitor cytotoxicity in real time of continues cell culture during 40 hours of the compound treatment was used to screen Tox21 10K library compounds in HepG2 cells. CellTox Green Cytotoxicity Assay is a nonlytic, homogeneous, biofluorescent method to measure cytotoxicity in cell culture after experimental manipulation. The assay system uses a proprietary asymmetric cyanine dye that is excluded from viable cells but preferentially stains the dead cell's DNA. […] Viable cells produce no appreciable increases in fluorescence. Therefore, the fluorescence signal produced by the binding interaction with dead cell DNA is proportional to cytotoxicity.
The mixture of HepG2 cell suspension and reagents were dispensed at 600cells/6 ul/well in 1536-well tissue culture treated black solid bottom plates using a Multidrop dispenser. After the assay plates were incubated at a 37 C/5% CO2 incubator for 5 hours, 23 nL of compounds dissolved in DMSO, positive and negative controls was transferred to the assay plate by a pintool work station. The plates were incubated at 37 C for 40 hours. The fluorescence intensity were measured at 0h, 8h, 16h, 24h, 32h and 40h time points using ViewLux plate reader during compound treatment.
Potency is the fitted concentration of half-maximal effect.

| SMILES | Potency | cytotoxicity |
| --- | --- | --- |
| OCCCc1ccccc1 | inactive |  |
| C=CC(=O)NC(C)(C)CS(=O)(=O)O | inactive and 27.5 µM (active) |  |
| C=CCOC(=O)CC(C)C | inactive |  |
| CC(=O)CCC(C)C | inactive and 38.9 µM (active) |  |
| Cc1cccc(Nc2cc(Cl)nc(SCC(=O)O)n2)c1C | inactive |  |
| O=C1CCCCCN1 | inactive |  |
| c1ccc2[nH]c(-c3cscn3)nc2c1 | inactive |  |
| COc1ccc(O)cc1 | inactive |  |
| COc1ccc(C(=O)c2ccccc2)c(O)c1 | inactive |  |
| C/C=C/c1ccc(O)c(OC)c1 | inactive |  |
| CCCCOCCOCCOC(C)=O | inactive |  |
| COC(=O)c1ccc(C=O)cc1 | inactive |  |
| CCCCCCCCCCCCCCCCCC(=O)OCC(O)CO (stereo not given) | inactive |  |
| COc1ccccc1O | inactive |  |
| NC(N)=NC(N)=NCCc1ccccc1 | inactive |  |
| OC[C@@H](O)[C@@H](O)[C@H](O)[C@H](O)CO | inactive |  |
| CC(C)(C)CC(C)(C)c1ccc(O)c(-n2nc3ccccc3n2)c1 | inactive |  |
| COc1ccccc1NC(=O)CC(C)=O | inactive |  |
| CN/C(=C\[N+](=O)[O-])NCCSCc1ccc(CN(C)C)o1 | inactive |  |
| CCCCCCCC(=O)OCC(O)CO (stereo not given) | inactive and 26.8 µM (active) |  |

| SMILES | Potency | cytotoxicity |
| --- | --- | --- |
| O=C(O)CN(CC(=O)O)CC(=O)O | inactive |  |
| C#C[C@]1(O)CC[C@H]2[C@@H]3CCc4cc(O)ccc4[C@H]3CC[C@@]21C | inactive |  |
| COC(=O)C1CCC(C(=O)OC)CC1 (stereo not given) | inactive |  |
| CCN1CCCC1=O | inactive |  |
| CC(=O)OC/C=C(C)/C=C/C=C(C)/C=C/C1=C(C)CCCC1(C)C | inactive |  |
| COC1=CC(=O)C[C@@H](C)[C@]12Oc1c(Cl)c(OC)cc(OC)c1C2=O | inactive |  |
| NC(=O)NO | inactive |  |
| Cc1cccc2ccccc12 | inactive |  |
| C=C(C)OC(C)=O | inactive |  |
| CCN(CC)CCOC(=O)c1ccc(N)cc1 | inactive |  |
| CC(=O)c1ccc(S(=O)(=O)NC(=O)NC2CCCCC2)cc1 | inactive |  |
| CN(C)C=O | inactive |  |
| CO[C@H]1C=CO[C@@]2(C)Oc3c(C)c(O)c4c(O)c(c(/C=N/N5CCN(C)CC5)c(O)c4c3C2=O)NC(=O)/C(C)=C\C=C[C@H](C)[C@H](O)[C@@H](C)[C@@H](O)[C@@H](C)[C@H](OC(C)=O)[C@@H]1C | inactive |  |
| COCC(C)N (stereo not given) | inactive |  |
| CC1=C(/C=C/C(C)=C/C=C/C(C)=C/C(=O)O)C(C)(C)CCC1 | inactive |  |
| CC(C)CC(C)CC(O)CC(C)C (stereo not given) |  | -0.668% (inactive) |
| COc1cc2c(c(OC)c1OC)-c1ccc(OC)c(=O)cc1[C@@H](NC(C)=O)CC2 | inactive |  |
| Cn1cnc2c1c(=O)[nH]c(=O)n2C | inactive |  |
| COCCOCCOC | inactive |  |
| NC(=O)c1ccc([N+](=O)[O-])cc1Cl | inactive |  |
